Source: PubChem (The Scripps Research Institute Molecular Screening Center)
This is one part of a sample in which hits are shown more often than they occur.
TTR transcr act – TTR transcription activation, primary screen; SH-SY5Y TTR promoter Gaussia luciferase, luminescence; 100% = recombinant luciferase protein wells; activation, % at 16.7 µM; hit rate 1.3% among 92,000; AID 1117267;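 active = activation above the mean of all tested compounds plus 3 SD, cut at about 9.5% in these data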;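 also: cells exposed to compounds for one day before reading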
TTR inh HuH7 – counter-screen for TTR activators: TTR transcription inhibitors in HuH7 cells | shares compounds with TTR transcr act | HuH7 TTR promoter-Gaussia luciferase reporter, luminescence | inhibition, % at 16.7 µM | hit rate 4% among 1,100;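 active = average inhibition above the solvent-only control wells' mean plus 3 SD, cut at about 15% in these data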;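 also: inhibitors lower well luminescence so higher value means more inhibition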
TTR act confirm – human TTR transcription activation, confirmation; shares compounds with TTR transcr act; SHSY5Y TTR promoter Gaussia luciferase, luminescence; 100% = purified Lucia enzyme wells, no cells; activation, % at 16.7 µM; 1,100 tested, under 10 active; AID 1117280;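 active = mean activation above a set limit taken from the earlier primary screen, cut at about 11% in these data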
Of the large screens only hits and unclear results are named; the others gave an inactive call (follow-up assays come after a bar, where shown).

N#CN1CCC(NS(=O)(=O)c2ccc(F)cc2)C1 (stereo not given)	none
CC12CCC(C(=O)N(CC3CO3)C1=O)C2(C)C (stereo not given)	none
CN(Cc1ccc2c(c1)CCCN2C)C(=O)[C@H]1O[C@@H](n2ccc(=O)[nH]c2=O)[C@H](O)[C@@H]1O	none
CC(=O)Nc1ccc(S(=O)(=O)N2CCN=C2SCc2cccnc2)cc1	none
Cc1ccccc1Nc1cccc2nonc12	TTR transcr act 18 | TTR inh HuH7 inactive | TTR act confirm inactive
C#CCOCCOCCOCCNc1nc(N2CCN(C(=O)[C@H](CCC(=O)O)n3cc([C@@H](N)CC(N)=O)nn3)CC2)nc(N2CCN(C(=O)[C@H](CCC(=O)O)n3cc([C@@H](N)CC(N)=O)nn3)CC2)n1	none
FC(F)(F)c1ccccc1Cc1c(-c2ccc(Cl)cc2)nc2ccc(Br)cn12	none
O=C(N[C@H](Cc1cc(=O)[nH]c2ccccc12)C(=O)O)c1ccc(Cl)cc1	none
COC(=O)[C@@]1(C)[C@H]2C(=O)N(C)C(=O)[C@H]2[C@H]2CN=C(SCc3ccc(C#N)cc3)N21	none
CCOc1ncccc1C(=O)OCC(=O)N1CCc2ccccc21	none
O=C(/C=C/[C@H]1O[C@@H](n2cnc3c(NC(=O)c4ccccc4)ncnc32)[C@H](O)[C@@H]1O)NCCc1ccc(F)cc1	TTR transcr act 20.8 | TTR inh HuH7 inactive | TTR act confirm inactive
O=C(NCCc1c[nH]c2ccccc12)OCc1cn(Cc2cccc(F)c2F)nn1	none
CN(C)CCCn1c(NCc2ccc3c(c2)OCO3)nc2ccccc21	TTR transcr act 10 | TTR inh HuH7 inactive | TTR act confirm inactive
C/C(=N/NC(=O)c1cccs1)c1cccs1	none
Cc1ccccc1NC(=O)C12CC3CCC1(C)C3(C)CO2 (stereo not given)	TTR transcr act 14 | TTR inh HuH7 inactive | TTR act confirm inactive
O=C(Nc1ccccc1)Nc1nc2ncccn2c1-c1ccc(F)c(F)c1	none
CCOc1ccccc1NC(=O)CNC(=O)Cc1ccccc1	none
Cc1cc(C)c(C)c(OCCCCN2CCCCC2)c1	none
CCCCn1nc2cc(C(=O)NC3CCc4ccccc43)ccc2c1OCC (stereo not given)	none
COC(=O)[C@]12C[C@H](CC(=O)N3CCCC3)C(=O)N(Cc3ccc(Cl)cc3Cl)C1=C[C@H](C1CCCC1)O[C@@H]2C	none
COc1ccc(Cc2nnc(-c3ccccc3)o2)cc1	none
CC(=O)Nc1nnc(SCC(=O)N2CCc3ccccc32)s1	none
O=[N+]([O-])c1ccc2nc(COCc3nc4ccccc4[nH]3)[nH]c2c1	none
Cc1nn(CC(=O)N(CC(C)C)C2CCS(=O)(=O)C2)c(C)c1[N+](=O)[O-] (stereo not given)	TTR transcr act 13 | TTR inh HuH7 inactive | TTR act confirm inactive
Cn1c(=O)c(-c2ccccc2)c(O)c2ccccc21	none
O=C(N[C@@H]1CCCc2c1cnn2-c1ccc(F)cc1F)c1ccccn1	none
COc1ccc(-c2noc(-c3ccoc3C)n2)cc1OC	none
O=C(CSc1nnc(NC(=O)c2ccco2)s1)NCc1ccc2c(c1)OCO2	TTR transcr act 21 | TTR inh HuH7 inactive | TTR act confirm inactive
Cc1cccc(CN2CCN(C3CN(C4CCCCC4)S(=O)(=O)C3)CC2)c1 (stereo not given)	none
CCCCOc1ccc(C(=O)n2ccc3ccc(-c4ccc5ccn(Cc6ccc(OC)cc6)c5c4)cc32)cc1	none
O=C(N/N=C/c1ccc(O)c(O)c1)N/N=C/c1ccc(O)c(O)c1	TTR transcr act 11 | TTR inh HuH7 inactive | TTR act confirm inactive
COC(=O)c1cncc(C)c1	none
NC(=O)C1CCN(c2nc(-c3ccc(Oc4ccccc4)cc3)cs2)CC1	none
CCCCC(=O)N[C@H]1CC[C@@]23CCCN2C(=O)CCC[C@H]3[C@H]1C	none
CCCNC(=O)c1ccc(N2CCC3(CC2)CC(c2ccccc2)=NO3)c(NC(=O)c2cccc(OC)c2)c1	none
Cc1cccc(/C(N)=N/OC(=O)COc2ccc(Cl)c(C)c2)c1	TTR transcr act 11 | TTR inh HuH7 inactive | TTR act confirm inactive
C=CC[C@@H](CC(=O)N[C@H](CO)Cc1ccccc1)C(=O)N[C@@H](C)COC(=O)[C@@H](CC=C)Cc1ccc(F)cc1	none
COc1cccc(Sc2cc(N3CCOCC3)nc(-c3ccccc3)n2)c1	none
CCC1(c2ccccc2)NC(=O)N(CC(=O)N(c2ccccc2)C2CCS(=O)(=O)C2)C1=O (stereo not given)	none
CCOc1ccc(C(C(=O)NC2CCCCC2)N(CCOC)C(=O)c2snc(C(N)=O)c2N)cc1 (stereo not given)	none
COC(=O)[C@]12C[C@H](CC(=O)NCc3ccccc3)C(=O)N(Cc3cccc4ccccc34)C1=C[C@H](C(C)(C)C)O[C@@H]2C	none
CN(Cc1ccccc1)C(=O)OCc1cn(Cc2ccc(F)cc2F)nn1	none
COc1ccc(N(CC(=O)Nc2c(C)n(C)n(-c3ccccc3)c2=O)S(=O)(=O)c2ccccc2)cc1OC	TTR transcr act 11.6 | TTR inh HuH7 inactive | TTR act confirm inactive
COCCCNC(=O)/C=C/[C@H]1O[C@@H](n2cnc3c(NC(=O)c4ccccc4)ncnc32)[C@H](O)[C@@H]1O	none
COc1cccc(NC(=O)C2Cc3ccccc3CN2C(=O)c2ccco2)c1 (stereo not given)	none
COc1ccccc1NC(=O)Cc1noc(CSc2nnc(N)s2)n1	TTR transcr act 11 | TTR inh HuH7 inactive | TTR act confirm inactive
CC(C)(C)OC(=O)NCc1cc2c(cc1/C=C/S(=O)(=O)NCc1ccc(F)cc1)OCO2	none
COc1cc2cc(C(=O)N3CCN(Cc4ccc5c(c4)OCO5)CC3)c(=O)oc2cc1OC	none
O=C(Nc1ccc2c(c1)OCCO2)C1c2ccccc2OCC(=O)N1CCc1ccccc1 (stereo not given)	none
CCCCn1nc2cc(C(=O)NCCc3cccs3)ccc2c1OCC	none
COC(=O)Cn1cnc2ccccc2c1=O	none
COC(=O)[C@]12C[C@H](CC(=O)N3CCN(C(=O)c4ccco4)CC3)C(=O)N(Cc3cccc4ccccc34)C1=C[C@H](C1CCCC1)O[C@@H]2C	none
Cc1cc(SCC(=O)N/N=C/c2ccc(O)c(O)c2)c(C)cc1Br	none
COc1ccc(C(=O)Nc2ccccc2C(=O)O)cc1Cl	TTR transcr act 78 | TTR inh HuH7 inactive | TTR act confirm inactive
O=C(Cn1cnc2ccccc2c1=O)N1CCOCC1	TTR transcr act 12 | TTR inh HuH7 inactive | TTR act confirm inactive
Cc1ccc2nc(C)c3c(c2c1)N(c1ccc(F)cc1)CC3	none
CC(C)c1ccccc1NC(=O)[C@@H]1CCCN1S(=O)(=O)c1cccc2cccnc12	none
COc1ccc(Cc2nnc(NC(=O)c3ccc(OC(C)=O)cc3)s2)cc1OC	none
Cc1ccccc1Nc1nc(N)nc(CSc2nnc(C)n2C)n1	none
C[C@@H]1CN([C@@H](C)CO)C(=O)c2cc(NC(=O)C3CCCCC3)ccc2O[C@@H](C)CCCCO[C@@H]1CN(C)C(=O)CCCN(C)C	none
CCC(Oc1ccccc1OC)C(=O)N1CC(=O)Nc2ccccc21 (stereo not given)	none
CCOC(=O)[C@]12CCCC=C1N(CCCOC)C(=O)[C@@H]2CC(=O)N1CCCCC1	none
Cc1ccc2c(c1)N(CC(=O)Nc1ccccc1F)C(=O)C(C)O2 (stereo not given)	none
C[C@H](NC(=O)c1nc[nH]c1C(=O)NCC(=O)OCc1ccccc1)c1ccccc1	none
CC(C)(C)NC(=O)C(c1ccco1)N(Cc1ccc(F)cc1)C(=O)c1snc(C(N)=O)c1N (stereo not given)	TTR transcr act 10 | TTR inh HuH7 inactive | TTR act confirm inactive
O=C(CSCc1ccc(C(=O)O)cc1)Nc1ccc2ccccc2c1	none
Cc1cc(C(=O)C(C)Sc2cccc[n+]2[O-])c(C)n1-c1ccc(Cl)cc1 (stereo not given)	none
O=C(C[C@H]1CC[C@@H](NC(=O)C2CC2)[C@@H](CO)O1)NCc1ccccc1Cl	none
